Unmarked numbers belong to inactive results.
The compounds below were run on Pseudomonas aeruginosa PA14 dppA1-A5 penta mutant + pBBR5.DppA1 (PA14_58350) (assay: respiration area under curve with compound as sole nitrogen source, 24 h (OmniLog AUC (arbitrary units)); higher = more respiration / better utilisation as nitrogen source, active = 2000 or more).
Procedure: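 Biolog Phenotype MicroArray plates PM6-PM8: each di/tripeptide is the sole nitrogen source. Tetrazolium reduction was read in the OmniLog for 24 h at 37°C and summarised as area under the respiration curve (arbitrary units). Values below 2000 count as no respiration. Strain is the SBP penta mutant complemented with DppA1 on a plasmid under its native promoter. Lys/His/Cys peptides are excluded.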
In the case of `N[C@@H](CCC(=O)O)C(=O)N[C@@H](Cc1c[nH]c2ccccc12)C(=O)O` (plate: PM6), the “respiration area under curve” value is reported as 1820. In the case of `NC(=O)CC[C@H](NC(=O)[C@@H](N)CC(=O)O)C(=O)O` (plate: PM8), the “respiration area under curve” value is reported as 7700 (active). For `CC(C)[C@H](NC(=O)[C@@H](N)CC(N)=O)C(=O)O` (plate: PM6), the “respiration area under curve” value was 5500 (active). With `C[C@H](NC(=O)CN)C(=O)O` (plate: PM6) the “respiration area under curve” value was 2380 (active). For `CC(C)C[C@H](N)C(=O)N[C@@H](CCCN=C(N)N)C(=O)O` (plate: PM6), the “respiration area under curve” value was 8260 (active). For `NC(=O)CC[C@H](NC(=O)[C@@H](N)CCC(N)=O)C(=O)O` (plate: PM6), the “respiration area under curve” value was 6630 (active). For `CC(C)C[C@H](N)C(=O)N[C@@H](Cc1ccccc1)C(=O)O` (plate: PM6), the “respiration area under curve” value was 4550 (active). With `NC(CO)C(=O)NC(CCC(=O)O)C(=O)O` (stereo not given) (plate: PM8) the “respiration area under curve” value was 3950 (active). With `N[C@@H](CCC(=O)O)C(=O)N[C@@H](CC(=O)O)C(=O)O` (plate: PM6) the “respiration area under curve” value was 19.3. `N[C@@H](Cc1ccccc1)C(=O)N[C@@H](Cc1ccccc1)C(=O)O` (plate: PM7) was tested, and the “respiration area under curve” value was 5690 (active). `O=C(O)[C@H](Cc1ccccc1)NC(=O)[C@@H]1CCCN1` (plate: PM7) was tested, and the “respiration area under curve” value was 6240 (active). For `N[C@@H](Cc1ccc(O)cc1)C(=O)N[C@@H](Cc1ccc(O)cc1)C(=O)O` (plate: PM7), the “respiration area under curve” value was 6170 (active). In the case of `N[C@@H](Cc1c[nH]c2ccccc12)C(=O)N[C@@H](CC(=O)O)C(=O)O` (plate: PM7), the “respiration area under curve” value is reported as 502. `CSCC[C@H](NC(=O)[C@@H](N)[C@@H](C)O)C(=O)O` (plate: PM7) was tested, and the “respiration area under curve” value was 2920 (active). For `NCC(=O)N[C@@H](Cc1ccccc1)C(=O)O` (plate: PM6), the “respiration area under curve” value was 2000 (active). With `N[C@@H](CC(=O)O)C(=O)N[C@@H](Cc1c[nH]c2ccccc12)C(=O)O` (plate: PM6) the “respiration area under curve” value was 1340. `NC(N)=NCCC[C@H](NC(=O)[C@@H](N)CCCN=C(N)N)C(=O)O` (plate: PM6) was tested, and the “respiration area under curve” value was 8780 (active). `CSCC[C@H](N)C(=O)N[C@@H](Cc1ccccc1)C(=O)O` (plate: PM7) was tested, and the “respiration area under curve” value was 680. With `C[C@@H](O)[C@H](N)C(=O)N[C@@H](CCC(=O)O)C(=O)O` (plate: PM7) the “respiration area under curve” value was 5630 (active). `CC[C@H](C)[C@H](N)C(=O)N[C@@H](CCCN=C(N)N)C(=O)O` (plate: PM6) was tested, and the “respiration area under curve” value was 7890 (active). With `CSCC[C@H](NC(=O)[C@@H](N)Cc1ccccc1)C(=O)O` (plate: PM8) the “respiration area under curve” value was 805. In the case of `CC(C)C[C@@H](N)C(=O)NCC(=O)O` (plate: PM8), the “respiration area under curve” value is reported as 0. In the case of `NCC(=O)NCC(=O)N[C@@H](Cc1ccccc1)C(=O)O` (plate: PM8), the “respiration area under curve” value is reported as 3750 (active). With `N[C@@H](Cc1ccccc1)C(=O)N1CCC[C@H]1C(=O)O` (plate: PM7) the “respiration area under curve” value was 3980 (active). With `N[C@@H](CO)C(=O)N1CCC[C@H]1C(=O)O` (plate: PM7) the “respiration area under curve” value was 12700 (active). `NC(=O)CC[C@H](NC(=O)[C@@H](N)CCCN=C(N)N)C(=O)O` (plate: PM6) was tested, and the “respiration area under curve” value was 8870 (active). In the case of `NC(=O)CC[C@H](NC(=O)[C@@H]1CCCN1)C(=O)O` (plate: PM7), the “respiration area under curve” value is reported as 9270 (active). For `CC(C)C[C@H](NC(=O)[C@@H](N)Cc1c[nH]c2ccccc12)C(=O)O` (plate: PM7), the “respiration area under curve” value was 3710 (active). For `C[C@H](N)C(=O)N[C@@H](C)C(=O)N[C@@H](C)C(=O)O` (plate: PM8), the “respiration area under curve” value was 8340 (active). With `CC[C@H](C)[C@H](N)C(=O)N[C@@H](CCC(N)=O)C(=O)O` (plate: PM6) the “respiration area under curve” value was 5000 (active). With `NC(=O)C[C@H](NC(=O)[C@@H](N)CO)C(=O)O` (plate: PM8) the “respiration area under curve” value was 10900 (active). In the case of `CSCC[C@H](NC(=O)CN)C(=O)O` (plate: PM6), the “respiration area under curve” value is reported as 50.7. With `CC(C)C[C@H](NC(=O)CN)C(=O)O` (plate: PM6) the “respiration area under curve” value was 969. `CC(C)[C@H](N)C(=O)N[C@@H](Cc1ccc(O)cc1)C(=O)O` (plate: PM7) was tested, and the “respiration area under curve” value was 7120 (active). For `C[C@H](N)C(=O)N[C@@H](CCCN=C(N)N)C(=O)O` (plate: PM6), the “respiration area under curve” value was 9300 (active).
